Test results from publication PMC5540273 (PLoS ONE, 2017).

The compounds below were run on T1, JNK1. Conditions: concentration: 1 μM, replicates: in singlicate; n = 1.
T1 construct: gene MAPK8
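Also: KINOMEscan kinase panel screen.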

Row | Compound | %Inh
1 | N#Cc1ccc(-c2cc(-c3c[nH]nc3-c3ccccn3)ccn2)cc1 [GW693028] | 34%
2 | CCc1ccnc(/C=C/c2n[nH]c3cc(Sc4ccccc4C(=O)NC)ccc23)c1 | 0%
3 | Cc1cccc(-c2nc(Nc3ccc4ncsc4c3)c3ccccc3n2)n1 [GW867588] | 2%
4 | O=C1NC(=O)C(N2CCc3ccccc32)=C1c1cccc(Cl)c1 [SB-408010] | 41%
5 | NS(=O)(=O)c1cccc(-c2ccc3ncc(N4CCOCC4)nc3c2)c1 [GSK1535721] | 3%
6 | CN1c2ccc(CNc3ccc(F)cc3)cc2-c2c(cnn2C)S1(=O)=O | 0%
7 | Cn1ccc2ncnc(Oc3ccc(NC(=O)Nc4ccncc4)c(Cl)c3)c21 | 0%
8 | COc1cc(Nc2nccc(N3CCC(NC(=O)c4cccc(NC(C)=O)c4)C3)n2)cc(OC)c1OC (stereo not shown) [GSK1379754] | 31%
9 | CSc1ccc(-c2cc3ncnc(SCC(=O)O)c3s2)cc1 | 5%
10 | CC(C)(C)n1cnc2c(N)ncnc21 [SKF-97359] | 20%
11 | Cc1nnc(-c2ccc(C)c(-c3ccc(C(=O)Nc4ccc(NS(C)(=O)=O)cc4)cc3)c2)o1 [GW702865] | 0%
12 | COc1ccc(S(=O)(=O)NC2CCN(c3cc(C)nc(Nc4cccc(C#N)c4)n3)CC2)cc1.O=C(O)C(F)(F)F [GSK1653539] | 0%
13 | Cc1c2ccc(N(C)c3ccnc(Nc4cccc(S(N)(=O)=O)c4)n3)cc2nn1Cc1ccccc1.Cl.Cl [GW787226] | 0%
